Assay results from PubChem BioAssay (EPA / NIEHS).
Calls of active or inactive are those of the source. Rule for the calls: active = hit-call score of the fitted dose curve at least 0.9, where 1 is the maximum; inactive = score below 0.9.

Columns and labels:
[1] = ATG_CRE_CIS: Attagene CIS-FACTORIAL HepG2 Assay for human cAMP Responsive Element (CRE) binding protein 3 (AID 2282926); details: HepG2 CRE cis-reporter, Attagene multiplexed mRNA; actives raise or lower the signal
How it was run: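 Transfected HepG2 were treated for 24 hours, then RNA was extracted and reporter cDNA amplified with sequence-specific primers. Labelled fragments were separated by capillary electrophoresis, and the CRE signal was fitted bidirectionally with DMSO as baseline.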

[2] = ATG_DR4_LXR_CIS: Attagene CIS-FACTORIAL HepG2 Assay for human Liver X Receptor (LXR), DR4 submotif (AID 2282929); details: HepG2 Attagene DR4 cis-reporter, mRNA transcription; actives raise or lower the signal
How it was run: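 DR4 cis-reporter in HepG2, 24 h exposure. Detection: RT-PCR, 6-FAM labelling, CE fragment analysis. Endpoint fitted bidirectionally, DMSO = baseline.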

[3] = ATG_AP_1_CIS: Attagene CIS-FACTORIAL HepG2 Assay for human Activator Protein 1 (AP-1) (AID 2282931); details: HepG2 Attagene cis-factorial AP-1 reporter mRNA; actives raise or lower the signal
How it was run: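 Cis-regulated reporter units transiently expressed in HepG2 report endogenous transcription-factor activity. Signal: reporter mRNA at 24 h, via RT-PCR and fluorescent capillary electrophoresis. Endpoint derived by bidirectional fitting, DMSO as negative control.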

[4] = ATG_AP_2_CIS: Attagene CIS-FACTORIAL HepG2 Assay for human Activator Protein 2 (AP-2) (AID 2282932); details: HepG2 AP-2 cis-reporter, Attagene transcription factor profiling; actives raise or lower the signal
How it was run: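 Multiplexed mRNA reporter assay in HepG2: cis-regulated units report endogenous factor activity after 24 h treatment. Fluorescence from capillary electrophoresis of RT-PCR products gives the signal, with DMSO as baseline.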

[5] = target: Transcription factor E2F1 (Homo sapiens) (UniProt Q01094); test: ATG_E2F_CIS: Attagene CIS-FACTORIAL HepG2 Assay for human E2F Transcription Factor 1 (AID 2282935); details: HepG2 Attagene cis-reporter, E2F reporter RNA transcripts; actives raise or lower the signal
Sequence of Transcription factor E2F1 (Homo sapiens) (Q01094 whole entry, looked up): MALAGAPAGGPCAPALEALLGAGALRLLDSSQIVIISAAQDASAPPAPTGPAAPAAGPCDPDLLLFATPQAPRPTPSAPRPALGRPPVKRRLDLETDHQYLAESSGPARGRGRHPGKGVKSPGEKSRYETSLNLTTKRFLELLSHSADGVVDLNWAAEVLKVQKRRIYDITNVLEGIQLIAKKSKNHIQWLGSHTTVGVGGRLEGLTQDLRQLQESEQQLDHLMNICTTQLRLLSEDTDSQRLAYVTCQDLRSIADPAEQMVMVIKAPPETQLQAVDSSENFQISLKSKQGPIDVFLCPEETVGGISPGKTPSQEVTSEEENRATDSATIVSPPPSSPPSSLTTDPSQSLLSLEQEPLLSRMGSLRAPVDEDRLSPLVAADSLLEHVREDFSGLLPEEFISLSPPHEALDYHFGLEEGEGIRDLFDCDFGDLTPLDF
How it was run: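 Measures reporter transcript levels via RT-PCR with capillary electrophoresis detection in HepG2 cells harboring cis-regulated reporter units; 24 h post-dose; bidirectional curve fitting with DMSO as baseline.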

[6] = ATG_M_61_CIS: Attagene CIS-FACTORIAL HepG2 Assay for M61 Transcription Factor (Internal Marker) (AID 2282937); details: HepG2 Attagene CIS-FACTORIAL M61 internal marker reporter; actives raise or lower the signal
How it was run: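 Background-control endpoint: HepG2 cells with cis-regulated reporter constructs, 24 h exposure, reporter mRNA detected via fluorescent primer extension and capillary electrophoresis; values from bidirectional fitting with DMSO baseline.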

[7] = ATG_EGR_CIS: Attagene CIS-FACTORIAL HepG2 Assay for human Early Growth Response 1 (EGR1) (AID 2282938); details: HepG2 Attagene CIS-FACTORIAL EGR reporter mRNA; actives raise or lower the signal
How it was run: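 Endpoint derived by bidirectional fitting versus DMSO vehicle. Method: cis-promoter reporter units transfected into HepG2, 24 h dosing, RNA isolation, RT-PCR with 6-FAM primer extension and HpaI digestion, then capillary electrophoresis fluorescence detection.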

[8] = ATG_M_19_CIS: Attagene CIS-FACTORIAL HepG2 Assay for M19 Transcription Factor (Internal Marker) (AID 2282939); details: HepG2 Attagene CIS-FACTORIAL M19 internal marker reporter; actives raise or lower the signal
How it was run: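 HepG2 cells transiently transfected with cis-regulated multiplexed reporter units, dosed 24 h. Reporter mRNA quantified by RT-PCR and capillary electrophoresis; internal background marker fitted bidirectionally versus DMSO.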

[9] = ATG_Ets_CIS: Attagene CIS-FACTORIAL HepG2 Assay for human Erythroblast Transformation Specific (ETS) (AID 2282941); details: HepG2 ETS cis-reporter transcription, actives raise or lower the signal
How it was run: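 HepG2 cells transfected with multiple cis-regulated reporter units measuring endogenous ETS-driven transcription, 24 h after dosing. Reporter mRNA quantified by RT-PCR with capillary electrophoresis; bidirectional fit relative to DMSO.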

[10] = target: Hepatocyte nuclear factor 3-beta (Homo sapiens) (UniProt Q9Y261); test: ATG_FoxA2_CIS: Attagene CIS-FACTORIAL HepG2 Assay for human Forkhead box A2 (FOXA2) (AID 2282942); details: HepG2 cis-reporter transcription factor activity, 24 h; actives raise or lower the signal
Sequence of Hepatocyte nuclear factor 3-beta (Homo sapiens) (Q9Y261 whole entry, looked up): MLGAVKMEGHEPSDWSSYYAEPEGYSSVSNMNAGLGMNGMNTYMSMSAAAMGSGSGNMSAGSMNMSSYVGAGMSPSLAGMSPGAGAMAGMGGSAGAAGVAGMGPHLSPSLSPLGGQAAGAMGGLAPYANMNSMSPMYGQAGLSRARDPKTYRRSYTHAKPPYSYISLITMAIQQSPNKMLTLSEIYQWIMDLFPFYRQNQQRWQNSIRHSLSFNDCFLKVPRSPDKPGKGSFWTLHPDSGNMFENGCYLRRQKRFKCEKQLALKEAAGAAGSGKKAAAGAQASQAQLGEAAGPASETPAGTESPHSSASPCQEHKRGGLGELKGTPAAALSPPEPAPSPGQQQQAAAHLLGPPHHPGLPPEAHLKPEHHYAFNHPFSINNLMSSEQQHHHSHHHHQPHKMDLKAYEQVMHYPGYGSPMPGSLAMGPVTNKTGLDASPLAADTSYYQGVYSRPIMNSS
How it was run: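 Measured: reporter mRNA induction or loss in HepG2 transiently carrying multiple cis-regulated reporter units, 24 h after dosing. Quantified by RT-PCR plus capillary electrophoresis, normalised to DMSO.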

[11] = ATG_GATA_CIS: Attagene CIS-FACTORIAL HepG2 Assay for human GATA Binding Protein (AID 2282944); details: HepG2 GATA cis-element reporter, Attagene multiplex mRNA; actives raise or lower the signal
How it was run: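 HepG2 cells transiently transfected with multiplexed cis-element reporter units measure endogenous GATA activity; after 24 h compound exposure, reporter mRNA quantified by RT-PCR and capillary electrophoresis. Changes fitted in both directions vs DMSO.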

[12] = ATG_GLI_CIS: Attagene CIS-FACTORIAL HepG2 Assay for human Zinc Finger Protein GLI1 (AID 2282945); details: HepG2, Attagene cis-factorial reporter mRNA, GLI element; actives raise or lower the signal
How it was run: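 Transiently transfected HepG2 cells report endogenous transcription factor activity via cis-element-driven reporter units. After 24 h compound exposure, reporter mRNA was measured by RT-PCR with capillary electrophoresis; bidirectional fitting against DMSO baseline.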

[13] = ATG_ISRE_CIS: Attagene CIS-FACTORIAL HepG2 Assay for human Interferon Regulatory Factor 1 (IRF1) binding to an Interferon-Stimulated Response Element (ISRE) (AID 2282948); details: HepG2 ISRE cis-reporter (Attagene), mRNA transcription readout; actives raise or lower the signal
How it was run: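 Transiently transfected HepG2 cells carrying cis-element reporter units, dosed 24 hours. Reporter mRNA quantified by RT-PCR, fluorescent primer extension, HpaI digestion and capillary electrophoresis. Bidirectional fitting relative to DMSO.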

[14] = ATG_M_32_CIS: Attagene CIS-FACTORIAL HepG2 Assay for M32 Transcription Factor (Internal Marker) (AID 2282949); details: HepG2 Attagene cis-factorial M32 reporter, mRNA; actives raise or lower the signal;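 note: background control marker of the multiplexed CIS panel rather than a real target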
How it was run: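 Internal background marker read-out: RT-PCR/capillary electrophoresis fluorescence of reporter transcripts from transiently transfected HepG2 cells after 24 h chemical exposure. Activity fitted bidirectionally relative to DMSO negative control.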

[15] = ATG_M_06_CIS: Attagene CIS-FACTORIAL HepG2 Assay for M06 Transcription Factor (Internal Marker) (AID 2282950); details: HepG2 Attagene CIS-FACTORIAL M06 internal marker reporter; actives raise or lower the signal
How it was run: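 Internal background marker within multiplexed cis-reporter HepG2 system. Cells transiently transfected, dosed 24 h; reporter mRNA measured by RT-PCR, HpaI digestion and capillary electrophoresis. Bidirectional fit relative to DMSO.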

[16] = ATG_MRE_CIS: Attagene CIS-FACTORIAL HepG2 Assay for human Metal Responsive Element (MRE) (AID 2282954); details: HepG2 MRE cis-reporter transcription, Attagene multiplex; actives raise or lower the signal
How it was run: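 Fluorescent reporter fragments separated by capillary electrophoresis give mRNA induction for the MRE unit after 24 h treatment of transfected HepG2 cells. Endogenous transcription-factor activity is read; DMSO serves as negative control and baseline.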

[17] = target: Paired box protein Pax-6 (Homo sapiens) (UniProt P26367); test: ATG_Pax6_CIS: Attagene CIS-FACTORIAL HepG2 Assay for human Paired Box 6 (PAX6) (AID 2282956); details: HepG2 CIS-FACTORIAL PAX6 reporter transcription, RNA readout; actives raise or lower the signal
Sequence of Paired box protein Pax-6 (Homo sapiens) (P26367 whole entry, looked up): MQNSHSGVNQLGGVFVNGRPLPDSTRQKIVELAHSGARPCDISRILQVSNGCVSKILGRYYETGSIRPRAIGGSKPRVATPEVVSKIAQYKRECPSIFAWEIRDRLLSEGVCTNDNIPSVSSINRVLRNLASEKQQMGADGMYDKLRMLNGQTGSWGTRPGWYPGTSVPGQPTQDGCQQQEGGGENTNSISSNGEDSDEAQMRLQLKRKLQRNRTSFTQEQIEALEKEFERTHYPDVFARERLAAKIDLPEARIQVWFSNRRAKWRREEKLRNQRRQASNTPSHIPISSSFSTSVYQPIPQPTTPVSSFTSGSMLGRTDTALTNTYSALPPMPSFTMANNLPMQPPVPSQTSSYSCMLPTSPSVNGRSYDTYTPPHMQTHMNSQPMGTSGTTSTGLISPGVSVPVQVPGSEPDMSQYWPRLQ
How it was run: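 HepG2 cells transiently transfected with cis-promoter-driven multiplexed reporter units sensing endogenous transcription factor activity; 24 h chemical exposure. Reporter mRNA quantified by RT-PCR, 6-FAM labelling, HpaI digestion and capillary electrophoresis; bidirectional fit versus DMSO baseline.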

[18] = ATG_PXRE_CIS: Attagene CIS-FACTORIAL HepG2 Assay for human Pregnane X Receptor Element (PXRE) (AID 2282957); details: HepG2 Attagene CIS-FACTORIAL PXRE reporter, mRNA; actives raise or lower the signal
How it was run: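 Multiplexed cis-reporter assay in transiently transfected human HepG2 cells; 24 h chemical exposure. Reporter transcripts quantified by RT-PCR with fluorescent labeling and capillary electrophoresis.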

[19] = target: Transcription factor Sp1 (Homo sapiens) (UniProt P08047); test: ATG_Sp1_CIS: Attagene CIS-FACTORIAL HepG2 Assay for human Specificity Protein 1 (Sp1) (AID 2282961); details: HepG2 Sp1 cis-reporter transcription, actives raise or lower the signal
Sequence of Transcription factor Sp1 (Homo sapiens) (P08047 whole entry, looked up, the tested form may be a part): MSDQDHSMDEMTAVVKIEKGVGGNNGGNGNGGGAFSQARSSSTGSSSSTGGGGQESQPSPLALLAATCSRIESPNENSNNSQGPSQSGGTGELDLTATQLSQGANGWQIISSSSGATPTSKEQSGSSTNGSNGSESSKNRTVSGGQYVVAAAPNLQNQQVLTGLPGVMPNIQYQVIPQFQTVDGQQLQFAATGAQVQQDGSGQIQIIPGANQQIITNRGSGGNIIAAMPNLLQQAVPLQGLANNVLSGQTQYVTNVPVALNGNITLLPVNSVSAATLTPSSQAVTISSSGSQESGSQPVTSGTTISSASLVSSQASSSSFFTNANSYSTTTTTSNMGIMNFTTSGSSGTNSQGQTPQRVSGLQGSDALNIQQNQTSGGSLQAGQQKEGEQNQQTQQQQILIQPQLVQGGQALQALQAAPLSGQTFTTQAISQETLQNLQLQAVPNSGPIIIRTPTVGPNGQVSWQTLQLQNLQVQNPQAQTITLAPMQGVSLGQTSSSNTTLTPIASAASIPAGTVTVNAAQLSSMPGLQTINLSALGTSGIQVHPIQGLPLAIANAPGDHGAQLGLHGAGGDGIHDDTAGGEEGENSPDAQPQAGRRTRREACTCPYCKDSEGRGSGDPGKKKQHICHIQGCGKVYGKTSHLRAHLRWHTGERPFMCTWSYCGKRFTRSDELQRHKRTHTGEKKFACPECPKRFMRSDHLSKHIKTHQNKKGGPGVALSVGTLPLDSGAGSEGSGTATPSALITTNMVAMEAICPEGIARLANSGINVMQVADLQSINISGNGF
How it was run: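 Endpoint reflects endogenous Sp1 transcriptional activity, not an exogenous fusion protein: HepG2 cells with transfected cis-regulated reporters, 24 h dosing, RT-PCR/capillary electrophoresis mRNA read-out, DMSO-normalised bidirectional fit.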

[20] = target: Signal transducer and activator of transcription 3 (Homo sapiens) (UniProt P40763); test: ATG_STAT3_CIS: Attagene CIS-FACTORIAL HepG2 Assay for human Signal Transducer and Activator of Transcription 3 (STAT3) (AID 2282963); details: HepG2, Attagene cis-factorial STAT3 reporter transcription; actives raise or lower the signal
Sequence of Signal transducer and activator of transcription 3 (Homo sapiens) (P40763 whole entry, looked up): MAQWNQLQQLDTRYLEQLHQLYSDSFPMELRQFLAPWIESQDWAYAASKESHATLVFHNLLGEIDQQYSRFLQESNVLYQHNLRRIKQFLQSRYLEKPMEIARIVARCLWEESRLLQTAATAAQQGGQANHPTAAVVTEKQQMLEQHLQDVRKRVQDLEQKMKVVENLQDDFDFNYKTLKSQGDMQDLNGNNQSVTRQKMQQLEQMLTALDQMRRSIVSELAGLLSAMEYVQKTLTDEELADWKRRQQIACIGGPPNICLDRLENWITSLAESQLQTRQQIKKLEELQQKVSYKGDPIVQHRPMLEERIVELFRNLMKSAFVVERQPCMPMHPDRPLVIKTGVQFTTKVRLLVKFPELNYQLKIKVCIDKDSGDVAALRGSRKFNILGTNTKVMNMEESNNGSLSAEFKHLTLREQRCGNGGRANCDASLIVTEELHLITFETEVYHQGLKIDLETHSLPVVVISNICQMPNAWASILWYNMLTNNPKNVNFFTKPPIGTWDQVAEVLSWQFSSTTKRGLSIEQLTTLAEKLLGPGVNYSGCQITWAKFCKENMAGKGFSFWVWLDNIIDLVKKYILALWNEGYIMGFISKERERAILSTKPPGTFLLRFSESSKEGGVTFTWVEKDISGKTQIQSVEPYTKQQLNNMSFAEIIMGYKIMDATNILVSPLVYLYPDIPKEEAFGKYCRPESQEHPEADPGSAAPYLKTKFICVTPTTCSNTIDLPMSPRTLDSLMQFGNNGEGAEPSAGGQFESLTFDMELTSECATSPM
How it was run: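 Values derive from bidirectional fits relative to DMSO of reporter mRNA levels, measured by RT-PCR with capillary electrophoresis, in HepG2 cells carrying transiently transfected cis-regulated reporter units and exposed 24 h.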

Measured: AC50

N#CCCCCC#N
inactive: all assays above

CN(C)N
inactive: all assays above

COc1ncc(F)c2nc(S(=O)(=O)Nc3c(F)cccc3F)nn12
active: [18] 15.3 µM
inactive: all other assays above

CC(C)(O)C#N
active: [18] 27.4 µM
inactive: all other assays above

CCOP(O)OCC
active: [18] 30.1 µM
inactive: all other assays above

COc1ccc(CO)cc1
inactive: all assays above

CCC(=O)c1ccc(Cl)cc1
inactive: all assays above

O=[N+]([O-])O.O=[N+]([O-])O.[Cd]
active: [1] 1.98 µM | [2] 0.666 µM | [3] 5.97 µM | [7] 1 µM | [11] 11.1 µM | [12] 9.58 µM | [13] 1.03 µM | [16] 0.351 µM | [17] 1.79 µM | [18] 0.872 µM | [19] 1.38 µM | [20] 11.1 µM
inactive: [4] | [5] | [6] | [8] | [9] | [10] | [14] | [15]

C#CC1(O)CCCCC1
inactive: all assays above

CNC(=N[N+](=O)[O-])NCC1CCOC1 (stereo not given)
inactive: all assays above

Oc1cc(Cl)ccc1Cl
active: [18] 27.6 µM
inactive: all other assays above

O=c1[nH]c(Cl)c(Cl)cc1Cl
active: [18] 38.7 µM
inactive: all other assays above

CC(C)c1ccc(O)cc1
active: [2] 140 µM | [18] 33.6 µM
inactive: all other assays above

Nc1ccc(Cl)c(Cl)c1
active: [2] 134 µM | [13] 135 µM
inactive: all other assays above
